mIDH1 inhibitor = qHTS for Inhibitors of mutant isocitrate dehydrogenase 1 (IDH1): qHTS | IDH1-R132H enzyme, NADPH consumption, diaphorase/resazurin fluorescence | Isocitrate dehydrogenase [NADP] cytoplasmic (Homo sapiens), O75874 | actives 0.093% (n = 390,000) | Potency, µM (doses to about 76.6 µM), actives largely listed as inhibitors; note: nearly all actives have a fitted effect of over 65% in size
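IDH1-R132H (0.5 ug/mL dispensed) in pH 7.5 Tris buffer was preincubated 30 min with compound, then given a substrate mix of 0.016 mM NADPH and 2 mM alpha-KG for 80 min at room temperature; remaining NADPH was read by diaphorase/resazurin fluorescence.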
TrxR1 substrate = qHTS Assay for Substrates of Mammalian Selenoprotein Thioredoxin Reductase 1 (TrxR1): qHTS; Thioredoxin reductase 1, cytoplasmic (Rattus norvegicus), O89049; purified TrxR1 substrate turnover, NADPH consumption readout; Potency, µM (highest dose often 114 µM); actives 0.01% (n = 390,000); note: nearly all actives have a fitted effect of over 50% in size
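Rat TrxR1, dispensed at 90 nM, was prereduced with 400 uM NADPH (final) for 5 min at ~22 deg C, then incubated with compound 15 min before 400 uM selenite. A first-read NADPH fluorescence drop versus no-compound background flagged substrates.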
GLS inh = qHTS for Inhibitors of Glutaminase (GLS) | Glutaminase kidney isoform, mitochondrial (Homo sapiens), O94925 | GLS enzymatic activity, qHTS titration | Potency, µM (highest dose often 45.5 µM), actives largely listed as inhibitors | actives 0.21% (n = 410,000)
Target sequence (O94925 whole entry, looked up, canonical isoform): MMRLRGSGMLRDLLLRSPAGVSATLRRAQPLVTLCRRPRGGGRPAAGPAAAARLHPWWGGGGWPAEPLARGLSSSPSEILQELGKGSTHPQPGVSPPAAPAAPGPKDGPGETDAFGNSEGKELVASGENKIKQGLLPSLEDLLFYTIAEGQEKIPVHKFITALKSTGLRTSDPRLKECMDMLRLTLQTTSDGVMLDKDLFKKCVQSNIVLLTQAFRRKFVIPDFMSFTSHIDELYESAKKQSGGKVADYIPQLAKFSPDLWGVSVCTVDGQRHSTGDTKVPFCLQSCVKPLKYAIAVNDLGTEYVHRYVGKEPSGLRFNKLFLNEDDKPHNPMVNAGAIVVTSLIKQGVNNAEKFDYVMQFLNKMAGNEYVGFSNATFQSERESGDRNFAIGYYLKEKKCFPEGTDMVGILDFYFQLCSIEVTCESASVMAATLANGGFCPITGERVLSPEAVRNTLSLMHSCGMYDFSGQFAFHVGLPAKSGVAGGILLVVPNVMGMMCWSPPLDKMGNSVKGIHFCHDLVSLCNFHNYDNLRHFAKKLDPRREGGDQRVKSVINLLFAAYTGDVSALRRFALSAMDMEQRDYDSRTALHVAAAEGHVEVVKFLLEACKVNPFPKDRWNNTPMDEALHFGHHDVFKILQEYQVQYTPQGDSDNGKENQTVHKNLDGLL
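Compounds were pin-transferred onto hKGA, after which L-glutamine (1 mM solution) and a detection mix of glutamate oxidase, HRP and Amplex Red were added. Initial and 30 min RT fluorescence reads were collected.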
TrxR1 inh = qHTS Assay for Inhibitors of Mammalian Selenoprotein Thioredoxin Reductase 1 (TrxR1): qHTS | Thioredoxin reductase 1, cytoplasmic (Rattus norvegicus), O89049 | recombinant rTrxR1, NADPH fluorescence consumption, selenite substrate | Potency, µM (doses to about 114 µM), usual class: inhibitors | actives 1% (n = 390,000) | AID 588453, 2011; note: nearly all actives have a fitted effect of over 65% in size
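Rat TrxR1 (90 nM in the dispensed reagent) was pre-reduced with 400 uM NADPH for 5 min at room temperature, then incubated with compound for 15 min. After 400 uM selenite was added, NADPH fluorescence (Ex 340/Em 450 nm) was followed for 8 min.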
Of the large screens only hits and unclear results are named; the others gave an inactive call; ! = not active in a repeat. This is a sample that favours compounds with a hit; in the whole collection about 1.2% have one here. Calls come from the whole dose curve; as a rule, active = well fitted curve in the direction sought with a large enough effect; inconclusive = small, poorly fitted or top-dose-only effect, or another doubt; inactive = no such curve, though single readings can be large; an effect the other way counts as inactive or inconclusive.

NC(=O)c1c(N)sc2c1CCC2	TrxR1 inh 50.1µM
COc1cccc(-c2nc3c(c(C)nn3-c3ccccc3)c3cc(OC)c(OC)cc23)c1	mIDH1 inhibitor inconclusive
O=C(Nc1ccccc1C(F)(F)F)C1(S(=O)(=O)c2ccc(Cl)cc2)CC1	none
COc1ccc(CC(=O)OCCc2cc3cc(OC)c(OC)cc3c(=O)o2)cc1	TrxR1 inh 18µM
COc1ccc(S(=O)(=O)N2CCN(c3nc(-c4cccs4)nc4ccccc34)CC2)cc1	none (no result: mIDH1 inhibitor, GLS inh)
Cc1ccc(NCCC(=O)c2cccc([N+](=O)[O-])c2)c(C)c1	TrxR1 inh 3.2µM
CCCc1ncc(CN2CCC(C(=O)Nc3cccc(-c4cscn4)c3)CC2)cn1	none
COC(=O)c1c(C)oc(C)c1S(=O)(=O)N(C)C1CCCCC1	TrxR1 inh 16µM
COc1ccc(C(C(=O)NC2CCCCC2)N(Cc2cccs2)C(=O)Cc2c[nH]c3ccccc23)cc1OC (stereo not drawn)	none
COc1cc(CN2CCN(Cc3ccc(C)cc3)C(CCO)C2)cc(OC)c1O (stereo not drawn)	GLS inh 7.1µM, TrxR1 inh inconclusive
Cc1cccc(-c2noc(CN(C(=O)COc3ccc(C(C)C)cc3)C(C)C)n2)c1	none
O=C(CN1C(=O)NC2(CCCCC2)C1=O)Oc1ccc2c(C(F)(F)F)cc(=O)oc2c1	TrxR1 inh 40µM
CCOc1ccc(NC(=O)CN(C)C(=O)C2CC(=O)N(c3cccc(SC)c3)C2)cc1OCC (stereo not drawn)	none
O=C(Nc1cccc(C(F)(F)F)c1)c1ccc2nc(-c3ccco3)c(-c3ccco3)nc2c1	GLS inh inconclusive, TrxR1 inh 5.01µM
O=C(c1ccccc1)c1nc2ccccc2n(CCCn2c(=O)c(C(=O)c3ccccc3)nc3ccccc32)c1=O	none
CCc1c(C)c(C#N)c2nc3ccccc3n2c1NC	none
Cc1ccccc1/C=N/N1C(=O)CSC1=S	TrxR1 inh 35µM
COc1ccc(CCNC(=O)c2ccc3nc(-c4ccco4)c(-c4ccco4)nc3c2)cc1OC	TrxR1 inh 2.51µM
CCN1c2ccccc2N(C)C1(C)c1ccccc1 (stereo not drawn)	TrxR1 inh 45µM
CCCCN(C)S(=O)(=O)c1ccc(NC2=NS(=O)(=O)c3ccccc32)cc1	none
COC(=O)c1ccc(C2Nc3c(C)cc(C)cc3C3C=CCC32)cc1 (stereo not drawn)	TrxR1 inh 4µM
CCCCn1c(SCC(=O)Nc2sc3c(c2C(N)=O)CCC3)nnc1-c1ccccc1	TrxR1 inh 35µM
Cc1ccc(S(=O)(=O)c2c(C)cc(C)nc2Cl)c(C)c1	GLS inh 13µM
O=C(Nc1ccc(Cl)cc1Cl)c1cccc(N2C(=O)C=CC2=O)c1	TrxR1 inh 2µM
O=C(Nc1ccc(N2CCN(c3ccc(O)cc3)CC2)cc1)Oc1ccccc1	none
O=c1cc2nc(-c3ccccc3F)nc(SCc3ccc(Br)cc3)n2[nH]1	none
CC(=O)C1=C(c2ccccc2)NC(=O)NC1c1ccc(O)c(O)c1 (stereo not drawn)	GLS inh 10µM
COC(=O)C1=C(C)N(CCc2ccc(OC)c(OC)c2)C(=O)/C1=C\N(C)C	TrxR1 inh 10µM
Oc1ccc(/C=N/N2CCCCC2)c(O)c1	GLS inh 6.3µM
CCOC(=O)C1=C(C)c2ccccc2N(C(=O)OC)C1(C)C(=O)OCC (stereo not drawn)	TrxR1 inh 35.5µM
CC1Sc2ccc(S(=O)(=O)CCC(=O)N(C)Cc3ccco3)cc2NC1=O (stereo not drawn)	none
CC[N+]1(CC(=O)c2ccc(Cl)cc2)CCCCC1	none (no result: mIDH1 inhibitor, GLS inh)
CC(=O)c1c(C)[nH]c(C(=O)Nc2ccc(Cl)c(S(=O)(=O)N(C)C)c2)c1C	none
CC[N+](CC)(CC)c1ccc(/C=C/c2ccnc3ccccc23)cc1	none (no result: mIDH1 inhibitor, GLS inh)
Cn1cnc([N+](=O)[O-])c1Sc1ncnc2nc[nH]c12	TrxR1 inh 25.1µM
Cc1cccc(C)c1-n1c(C)cc(/C=C2\NC(=O)NC2=O)c1C	none
CCOC(=O)N1CCN(c2cc(=O)n(-c3ccc(Br)cc3)c(=O)[nH]2)CC1	TrxR1 inh 17.8µM
Cc1ccc(-c2nnn(CC(=O)N(c3ccccc3F)C(C(=O)NC3CCCC3)c3ccco3)n2)o1 (stereo not drawn)	none
Cc1ccc(OCCCN2C(=O)C(=O)c3cccc(C)c32)cc1	none
Cn1cccc1-c1nc2ccc(NC(=O)c3cccs3)cc2[nH]1	none
COc1ccc(CCN2C(=O)C=CC2=O)cc1OC	TrxR1 inh 0.631µM
Cc1c(C)c(C)c(/C=C/c2ccnc3ccccc23)c(C)c1C	none (no result: mIDH1 inhibitor, GLS inh)
COc1ccc(OC)c(NC(=O)c2c(NCc3cccs3)sc3c2CCCC3)c1	TrxR1 inh 45µM
O=C1N/C(=C/c2ccc(N3CCOCC3)o2)C(=O)N1c1cccc(Cl)c1	TrxR1 inh 3.2µM
COCCn1c(=NC(=O)CCS(=O)(=O)c2ccccc2)sc2cc(F)ccc21	TrxR1 inh inconclusive
Cc1[nH]c(SCC(=O)Nc2cc(C(N)=O)cc(C(N)=O)c2)nc1Cc1ccccc1	TrxR1 inh inconclusive
CCC1CCCCN1CCCNC(=O)c1ccc2c(c1)N(Cc1ccccc1F)C(=O)c1ccccc1S2(=O)=O (stereo not drawn)	none
COC(=O)/C=C\C(C#N)(C#N)N=Cc1ccc(OC)cc1	TrxR1 inh 2.2µM
O=C1CSC(=S)N1N=Cc1ccccc1O	none
CC(C)c1ccc(-c2nc3c([nH]2)c(=O)n(C)c(=O)n3C)cc1	none
O=[N+]([O-])c1ccc(Cl)c(S(=O)(=O)/N=C(/Sc2ccc(Br)cc2)c2ccccc2)c1	none (no result: mIDH1 inhibitor, GLS inh)
Cc1cc(C)c2c(c1)[C@@H]1C=CC[C@@H]1[C@H](c1ccc(S(=O)(=O)N3CCOCC3)cc1)N2	TrxR1 inh 2.8µM
CCOC(=O)/C(=C\c1cn(C)c2ccccc12)[N+](=O)[O-]	GLS inh inconclusive, TrxR1 inh 18µM
Clc1ccc(Cn2c(/C=C/c3ccco3)nc3ccccc32)cc1	TrxR1 inh 44.7µM
CCNc1ccc(Br)cc(C(=O)/C=C/c2ccc(Cl)cc2)c1=O	TrxR1 inh 35µM
CCC(=O)Nc1ccc(-c2nnc(SCc3ccccc3)n2C)cc1	none (no result: mIDH1 inhibitor, GLS inh)
COc1ccncc1-c1ccccc1C1=CC(=O)CC(C)(C)C1=O	none (no result: TrxR1 substrate, TrxR1 inh)
O=[N+]([O-])c1ccc(Sc2cccc[n+]2[O-])c2nonc12	GLS inh 11µM, TrxR1 inh 1.6µM
O=C(O)c1cccc(N2C(=O)c3cccc4cccc(c34)C2=O)c1	none
Cc1ccc(SCC2=NN(c3nc(C)cc(C)n3)C(=O)C2)cc1	none
CN(C)c1ccc(/C=C/c2cc3ccccc3cn2)cc1	none (no result: mIDH1 inhibitor, GLS inh)

Screens: PubChem BioAssay, National Center for Advancing Translational Sciences (NCATS)
